The list is not random: actives were taken first. Their share in the collection is about 3.8%.
tim10-1 inh: inhibits growth of tim10-1 mutant yeast | S. cerevisiae tim10-1 ts strain growth, BacTiter-Glo, 24 h | inhibition, % at 20 µM | 2.2% of 330,000 active;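 active = inhibition of at least 40%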;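 also: mutant grown at 25 °C; 0% = DMSO wells with yeast and 100% = wells holding no yeast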
TIM10 inh: inhibits growth of TIM10 yeast strain | AID 463195 | inhibition, % at 10 µM | 1.4% of 330,000 active | S. cerevisiae TIM10 strain growth, BacTiter-Glo luminescence, 24 h;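 active = inhibition of 40% or more at the single tested concentration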;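 also: wild-type TIM10 isogenic control strain grown at permissive 25 °C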
B2AR ag: activates human beta-2 adrenergic receptor causing internalization; P07550; Am2.2-beta2AR cells, FAP receptor internalization, flow cytometry; response, % (no concentration beside the values); 0.43% of 340,000 active; AID 504454;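 active = response above a set limit, near 3 SD of response in nonfluorescent compounds, cut at about 42% in these data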
Target sequence (P07550 whole entry, looked up): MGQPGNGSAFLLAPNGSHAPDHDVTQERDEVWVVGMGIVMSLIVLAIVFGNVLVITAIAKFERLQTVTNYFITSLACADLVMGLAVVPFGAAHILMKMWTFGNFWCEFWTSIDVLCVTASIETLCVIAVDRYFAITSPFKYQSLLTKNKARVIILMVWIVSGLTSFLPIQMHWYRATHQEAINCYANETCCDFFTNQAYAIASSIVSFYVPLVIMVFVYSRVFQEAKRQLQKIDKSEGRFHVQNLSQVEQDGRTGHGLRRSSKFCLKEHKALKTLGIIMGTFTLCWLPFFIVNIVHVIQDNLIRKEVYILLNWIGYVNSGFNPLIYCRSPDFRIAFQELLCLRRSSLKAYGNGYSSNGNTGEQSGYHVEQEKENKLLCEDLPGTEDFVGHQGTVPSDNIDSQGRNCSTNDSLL
tim23-1 inh: tim23-1 yeast growth inhibition; inhibition, % at 20 µM; S. cerevisiae tim23-1 growth, BacTiter-Glo luminescence, 24 h; 1.3% of 330,000 active;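 active = growth inhibition of the mutant yeast at or above 50%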;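 also: temperature-sensitive mutant grown at 25 °C; plate controls were DMSO-treated mutant yeast for no effect and medium wells lacking yeast for full effect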
PfHsp90 yeast 2: inhibits growth of yeast expressing Plasmodium falciparum Hsp90 | 0.32% of 310,000 active | AID 504621 | S. cerevisiae expressing PfHsp90, BacTiter-Glo ATP, 48 h; yeast lacking PDR1 and PDR3 efflux regulators | inhibition, % at 9.4 µM;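 active = every replicate shows inhibition above about 80%, whatever the replicate mean, limit read from the data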;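 also: 0% = DMSO neutral controls and 100% = 20 µM radicicol positive controls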
TIM10 conf: TIM10 yeast growth inhibition, confirmed | 63% of 4,600 active | inhibition, % at 10 µM | S. cerevisiae tim10 strain growth, BacTiter-Glo luminescence, 24 h | shares compounds with TIM10 inh | AID 463215;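 active = inhibition of yeast growth at or above a set limit in either of two replicates at 10 µM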;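 also: this counterscreen used the strain with wild-type TIM10; 0% = yeast with DMSO and 100% = medium wells lacking yeast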
Starred values were filed as active, the others as inactive.

For Cc1ccc(-n2nnc3c(=O)oc4ccccc4c32)cc1 the results were tim10-1 inh 12, TIM10 inh 77*, B2AR ag 13, tim23-1 inh 47, PfHsp90 yeast 2 -13 and TIM10 conf 91*.
`COC(=O)[C@H](CCSC)NC(=O)Cn1cnc2c(NCc3ccccc3)ncnc21` gave tim10-1 inh 1, TIM10 inh -11, B2AR ag 1, tim23-1 inh 23 and PfHsp90 yeast 2 -3.
Screening CCOc1ccc(C(=O)NCC(=O)OCc2nnc(-c3ccccc3)o2)cc1OCC returned tim10-1 inh -10, TIM10 inh 50*, B2AR ag -4, tim23-1 inh 1, PfHsp90 yeast 2 0 and TIM10 conf -15.
For CC(C)CC(=O)NC(=S)Nc1ccc(NC(=O)c2ccco2)cc1 the results were tim10-1 inh 15, TIM10 inh 46*, B2AR ag -10, tim23-1 inh 40, PfHsp90 yeast 2 30 and TIM10 conf -23.
For O=C1CCCCC1(O)Cc1ccc2c(c1)OCO2 (stereo unspecified) the results were B2AR ag 9 and PfHsp90 yeast 2 4.
`CN(C)CCCn1c(SCC(=O)Nc2nc(-c3cccc(Br)c3)cs2)nc2ccccc2c1=O` gave tim10-1 inh 23, TIM10 inh 43*, B2AR ag 30, tim23-1 inh -10, PfHsp90 yeast 2 -22 and TIM10 conf 25.
Cc1nc(-c2ccc3c(c2)OCO3)cs1 was read as tim10-1 inh -8, TIM10 inh -1, B2AR ag 6 and tim23-1 inh 8.
For S=c1[nH]nc(-c2cc(-c3ccccc3)n[nH]2)n1/N=C/c1ccccc1 the results were tim10-1 inh -3, TIM10 inh -10, B2AR ag -2, tim23-1 inh -7 and PfHsp90 yeast 2 -21.
`CCOC(=O)/C=C/C(=O)OCC(=O)NCc1ccccc1` gave tim10-1 inh 36, TIM10 inh 42*, B2AR ag 44*, tim23-1 inh 34, PfHsp90 yeast 2 9 and TIM10 conf 21.
For CC(C)(C)C(=O)Nc1ccc(-c2nc3ccccc3c(=O)o2)cc1 the results were tim10-1 inh 28, TIM10 inh 30, B2AR ag -6, tim23-1 inh 10 and PfHsp90 yeast 2 1.
`COc1ccc(Oc2nc(-c3ccccn3)nc3ccccc23)cc1` gave tim10-1 inh 13, TIM10 inh 41*, B2AR ag -14, tim23-1 inh 45 and TIM10 conf 34*.
`C/C(CC1CC(COCC(C)C)OC1=O)=N\NC(N)=S` (stereo unspecified) gave tim10-1 inh 13, TIM10 inh 96*, B2AR ag 19, tim23-1 inh -9, PfHsp90 yeast 2 16 and TIM10 conf 2.
Screening O=C(CN1C(=O)CSc2ccc(S(=O)(=O)N3CCOCC3)cc21)NCc1ccc(F)cc1 returned tim10-1 inh 19, TIM10 inh 1, B2AR ag -3, tim23-1 inh 4 and PfHsp90 yeast 2 -5.
Screening O=C(COC(=O)c1ccc([N+](=O)[O-])s1)Nc1ccccc1 returned tim10-1 inh 17, TIM10 inh 46*, B2AR ag -2, tim23-1 inh 40, PfHsp90 yeast 2 10 and TIM10 conf -7.
`COc1ccc(C(=O)/C=C/c2ccccc2F)c(OC(=O)c2ccc([N+](=O)[O-])cc2)c1` gave tim10-1 inh 38, TIM10 inh 44*, B2AR ag 0, tim23-1 inh -1, PfHsp90 yeast 2 -4 and TIM10 conf 41*.
Screening Cc1nnc(N2CCCCC2)c2ccccc12 returned tim10-1 inh 0, TIM10 inh 1, B2AR ag 3, tim23-1 inh -1 and PfHsp90 yeast 2 17.
`Clc1ccc2c(c1)C(N1CCNCC1)Cc1ccccc1S2` (stereo unspecified) gave tim10-1 inh 22, TIM10 inh 48*, B2AR ag 26, tim23-1 inh 4, PfHsp90 yeast 2 0 and TIM10 conf -40.
`CSc1nc(-c2ccccc2)nn1C(=O)c1ccc(Cl)cc1` gave tim10-1 inh 30, TIM10 inh 49*, B2AR ag -1, tim23-1 inh 37, PfHsp90 yeast 2 2 and TIM10 conf -24.
CCN(C(=O)COC(=O)/C(=C/c1ccccc1)NC(C)=O)c1c(N)n(Cc2ccccc2)c(=O)[nH]c1=O was read as B2AR ag -8 and PfHsp90 yeast 2 1.
CCCCOc1c(Br)cc(/C=C2\N=C(C)OC2=O)cc1OCC was read as tim10-1 inh 37, TIM10 inh 49*, B2AR ag 7, tim23-1 inh 47, PfHsp90 yeast 2 15 and TIM10 conf 19.
Screening CC(C)C[C@@H](CO)NS(=O)(=O)c1c(F)cccc1F returned B2AR ag -6 and PfHsp90 yeast 2 -33.
For COc1ccc(-c2nc3ccccc3s2)cc1O the results were tim10-1 inh 26, TIM10 inh 47*, B2AR ag 6, tim23-1 inh 0, PfHsp90 yeast 2 14 and TIM10 conf -24.
Screening CCOc1cc(C)nc(N2CCC(C(=O)NCC3CCCO3)CC2)n1 (stereo unspecified) returned B2AR ag 1 and PfHsp90 yeast 2 -17.
COc1cccc(CNC(=O)Cn2c(=O)c3cccn3c3ccccc32)c1 was read as tim10-1 inh 18, TIM10 inh 9, B2AR ag -12, tim23-1 inh 10 and PfHsp90 yeast 2 -12.
For COc1cccc(CN(C)CCCn2cnc(C(=O)Nc3ccc(C)c(C)c3)n2)c1 the results were B2AR ag -4 and PfHsp90 yeast 2 6.
`CC(/C=C1\SC(=S)N(NS(=O)(=O)c2ccc(C)cc2)C1=O)=C\c1ccccc1` gave tim10-1 inh 28, TIM10 inh 48*, B2AR ag 5, tim23-1 inh 29, PfHsp90 yeast 2 -46 and TIM10 conf 25.
`O=S(=O)(c1cccc(Cn2nnc(-c3ccccc3)n2)c1)N1CCOCC1` gave tim10-1 inh 14, TIM10 inh 10, B2AR ag -6, tim23-1 inh 19 and PfHsp90 yeast 2 11.
Screening Cc1ccc(O)c(C(=O)/C=C/c2ccc3c(c2)OCCCO3)c1 returned tim10-1 inh 38, TIM10 inh 49*, B2AR ag 6, tim23-1 inh 37, PfHsp90 yeast 2 -7 and TIM10 conf 56*.

Compound activity from PubChem BioAssay.
